Sa growth inh: S. aureus growth inhibition. S. aureus RN4220 growth, OD600, 20 h, 42 °C; stronger effect = lower value. relative growth, % (test concentration not listed). hit rate 0.53% among 170,000. AID 720641;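 active means relative growth at most 50% at the other temperature and 20+ points below 30 °C, or under 10% at both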
S aureus helic: S. aureus DNA helicase inhibition; purified S. aureus helicase, fluorescence unwinding assay; inhibition, % (concentration not given with the values); hit rate 0.05% among 120,000; in the data active means inhibition above about 25%, passing the limit was not always enough;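 further: 0% = mean of negative control wells and 100% = mean of positive control wells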
Active calls of the source: *; / = not tested or not shown. The list is not random: actives were taken first. Their share in the collection is about 0.52%.

SMILES | Sa growth inh | S aureus helic
CCOC(=O)COC1=C(c2ccccc2)C(=O)c2ccccc2C1=O | 5.9* | 14
CC[C@H]1OC(=O)[C@H](C)[C@@H](O[C@H]2C[C@@](C)(OC)[C@@H](O)[C@H](C)O2)[C@H](C)[C@@H](O[C@@H]2O[C@H](C)C[C@H](N(C)C)[C@H]2O)[C@](C)(O)C[C@@H](C)/C(=N\OCOCCOC)[C@H](C)[C@@H](O)[C@]1(C)O | 0.1* | /
Nc1nc(SC#CC(F)(F)F)ns1 | -0.6* | 7
c1ccc(Nc2ncnc3ccccc23)cc1 | 96 | -13
CCOC(=O)c1nc(Cn2cc(I)cn2)no1 | 88 | 2
CC1CCc2c(sc3ncnc(NCCOCCO)c23)C1 (stereo not given) | 101 | 11
CCCCn1cnc2cc(NCc3ccccc3Cl)ccc21 | 1.0* | /
Cn1c(=O)[nH]c2c(c1=O)C(c1ccc(F)cc1)C1=C(COC1=O)N2 (stereo not given) | 101 | -15
Cc1cc(C(=O)NC(C)c2ccccc2)c(C)o1 (stereo not given) | 76 | -9
S=c1nc2ccccc2c2nc(COc3ccccc3Br)[nH]n12 | 0.6* | -13
CCN1CCN(c2ccc(Nc3ccnc4cc5ccccc5cc34)cc2)CC1 | 98 | 48*
O=C(Nc1c2c(nn1-c1ccccc1)CSC2)C1CC(=O)N(c2ccccc2)C1 (stereo not given) | 79 | 4
N#C/C(=C/c1ccccc1)c1cccc(C#N)c1 | 110 | 10
COC(=O)c1sccc1OC(=O)c1ccc(C(C)(C)C)cc1 | 106 | /
Cn1c(O)c(N=NC(=O)c2ccccc2)c2ccccc21 | 93 | 6
N#C/C(=C\c1ccc(Cl)cc1Cl)c1c[nH]c2ccccc12 | 71 | /
Cc1c(C(=O)NCCCN2CCOCC2)cc(-c2ccccc2)n1-c1ccccc1 | 101 | /
COc1ccc(-n2nc(C(=O)N3CCCCC3C)c3c4ccccc4n(C)c3c2=O)cc1 (stereo not given) | 110 | 15
Cc1ccc(NC(=O)c2nc(S(=O)(=O)Cc3ccc(F)cc3)ncc2Cl)cc1C | 101 | /
Cc1ccc(Nc2cc(=O)[nH]c(=O)[nH]2)cc1C | 8.5* | /
CSc1nc2scc(-c3cccs3)c2c(=O)n1CC(C)C | 105 | 15
CCOC(=O)c1c(C)[n+]([O-])c2ccc3c(non3O)c12 | 78 | 2
Cc1nc(Cc2nnc(SCc3cc(=O)oc4cc5c(cc34)CCC5)o2)cs1 | 94 | 9
CC(=O)Nc1ccccc1-c1nc2ccccc2[nH]c1=O | 122 | 8
O=C1C(Sc2ncn[nH]2)=C/C(=N/S(=O)(=O)c2cccs2)c2ccccc21 | 1.4* | -11
SMILES | Sa growth inh | S aureus helic
Cc1n[nH]c(C)c1CCCOc1ccccc1 | 8.3* | -2
O=C1C(Nc2cccc(O)c2)=C(n2nnc3ccccc32)C(=O)c2ccccc21 | 0.6* | 15
CCN(CC)c1ccc2c(C)c(CO)c(=O)oc2c1 | 102 | -44
NN(CCc1ccncc1)C1=NS(=O)(=O)c2ccccc21 | 86 | -21
CCC(C)N1C(=O)S/C(=C/c2ccc(O)c(Cl)c2)C1=O (stereo not given) | -0.6* | -8
O=C(Nc1ccc(N2CCOCC2)cc1)Nc1cccc(C(F)(F)F)c1 | 86 | 12
CCOC(=O)C1CCCN(C(=O)Cn2nc(C)n3nc(-c4ccc(OC)cc4)cc3c2=O)C1 (stereo not given) | 95 | 19
O=C1NC(=O)/C(=C\C=C\c2ccccc2)S1 | / | 7
Cc1cc(C)c2c(n1)sc1c(=O)n(C(C)C(=O)NC(N)=O)cnc12 (stereo not given) | 69 | 13
CNC(=O)c1c[nH]n2c(=O)c(Cc3ccccc3F)c(C)nc12 | 105 | /
Cc1ccc(S(=O)(=O)c2ccc(-n3ncc(C#N)c3N)cc2)cc1 | 80 | -12
O=C(Cc1ccccc1F)Nc1cc2c(cc1Br)OCCO2 | 132 | -10
C=CCn1c(C)cc(C(=O)COC(=O)C2C(C(=O)OCC)=C(C)NC(C)=C2C(=O)OCC)c1C | 93 | -17
CCCOC(=O)C(N)c1ccccc1 (stereo not given) | 107 | 0
CCOC(=O)Cc1csc(CS(=O)(=O)c2ccc(Cl)cc2)n1 | 104 | /
COc1ccc(NC(=O)OCC(F)(F)C(F)F)cc1 | 112 | 7
Cc1c(C#N)c(N)n(Cc2cc(C(F)(F)F)cc(C(F)(F)F)c2)c1C | -0.1* | 14
N#CCCN/N=C/c1ccc(-c2ccc(SC(F)F)cc2)o1 | 48* | -11
On1ccccc1=S | 0.4* | 11
CC1(C)S[C@@H]2[C@H](NC(=O)Cc3ccccc3)C(=O)N2[C@H]1C(=O)O | -0.9* | /
CCCCCN1C(C(=O)c2ccccc2)=C(OC(=O)CC)c2ccccc2S1(=O)=O | -0.5* | /
CC1=C/C(=N/Nc2nc3ccccc3[nH]2)CC(C)(C)C1 | -0.4* | 15
CC(C)(C)c1ccc(Cn2c(=N)n(CC(=O)c3ccco3)c3ccccc32)cc1 | -0.6* | -42
O=C(CCCc1c[nH]c2ccccc12)Nc1nnc(-c2ccc(Cl)cc2)o1 | 88 | -5
Cc1ccc(NC(=O)c2ccc(=O)n(CC(=O)Nc3cccc(C)c3)n2)cc1 | 114 | /
COc1ccc(OC)c(/C=C/C(=O)NCCN2CCC(N(C)C3CCCCC3C)CC2)c1 (stereo not given) | 101 | 9
S=c1[nH]c2c(Cl)cc(Cl)cc2o1 | 3.3* | -4
O=c1[nH]c2ccccc2c(N2CCOCC2)c1N1CCOCC1 | 98 | 6
COc1cc(Cc2cnc(N)nc2N)cc(OC)c1OC | -1.0* | /
